The structures appear in SMILES notation. Compounds without any hit were thinned out: in the full panel of roughly 83,000, 20% have a hit.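 48-hour exposure, single concentration, 96-well plates; percent growth endpoint where 0 means no net growth. Active: below 10.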 A number with no mark means an inactive call. The source made the active and inactive calls.

Eight molecules from PubChem BioAssay (NCI) can be followed below.

Some test systems named below: SK-MEL-2 melanoma; EKVX NSCLC; SN12C renal; UO-31 renal; TK-10 renal; A498 renal; CCRF-CEM leukemia; MOLT-4 leukemia; SR leukemia; RPMI-8226 leukemia; OVCAR-8 ovarian; OVCAR-5 ovarian; OVCAR-4 ovarian; SK-OV-3 ovarian; IGROV1 ovarian; OVCAR-3 ovarian; HS 578T breast; NCI/ADR-RES ovarian; ACHN renal; CAKI-1 renal.
Holding throughout (assay): NCI-60 one-dose screen, 48 h (100 = growth as untreated, 0 = no growth, -100 = all killed)
Holding throughout (conditions): 10 µM unless noted

Turning to `CC1=C(O)C(=O)C(C(C#N)(C#N)C(C#N)C#N)C1` (stereo unspecified), the growth was 83.9% in the assay with SK-MEL-2 melanoma; 95.3% in the assay with EKVX NSCLC; 100% with SN12C renal; 94.3% in the assay on UO-31 renal; 105% in the assay with TK-10 renal; 97.1% with A498 renal. Moreover, the growth was 112% with CCRF-CEM leukemia; 100% in the assay on MOLT-4 leukemia; 99.3% with SR leukemia; 106% with RPMI-8226 leukemia; 101% in the assay with OVCAR-8 ovarian; 109% in the assay on OVCAR-5 ovarian. The growth is 107% with OVCAR-4 ovarian; 99% in the assay with SK-OV-3 ovarian; 102% in the assay with IGROV1 ovarian; 94.8% in the assay with OVCAR-3 ovarian; 98.9% in the assay with HS 578T breast; 97.7% in the assay with NCI/ADR-RES ovarian.

Regarding `COc1ccc(CN2c3ccccc3Sc3ccccc32)c(C(F)(F)F)c1`, the growth is 3.52% (active) with SK-MEL-2 melanoma; 49.9% in the assay with EKVX NSCLC; 45.6% in the assay on UO-31 renal; 65.5% with TK-10 renal; 48.7% in the assay with ACHN renal; 32.5% in the assay on CAKI-1 renal. In addition, the growth with A498 renal was 4.16% (active); with CCRF-CEM leukemia, 10.5%; with MOLT-4 leukemia, 24%; with SR leukemia, 12.1%; in the assay on RPMI-8226 leukemia it was 28.8%; with OVCAR-8 ovarian it was 31.1%. In addition, the growth in the assay on OVCAR-5 ovarian was 65.5%; in the assay with OVCAR-4 ovarian, 44.2%; with SK-OV-3 ovarian it was 17.8%; in the assay on IGROV1 ovarian, 43.4%; in the assay with OVCAR-3 ovarian, 5.59% (active); in the assay with HS 578T breast, 22.8%. In addition, the growth in the assay on NCI/ADR-RES ovarian was 22.7%.

Consider `CCN(CC)S(=O)(=O)c1ccc(OC)c(NC(=O)c2[nH]c(C)c3c2CCCCC3=O)c1`, for which the growth was 55.3% in the assay on SK-MEL-2 melanoma; 43.5% in the assay on EKVX NSCLC; 42% with SN12C renal; 14.4% with UO-31 renal; 13.5% in the assay with TK-10 renal; 15.1% in the assay on CAKI-1 renal. For the same molecule, the growth was 55.7% in the assay with CCRF-CEM leukemia; 64.9% with MOLT-4 leukemia; 43.4% in the assay on SR leukemia; 16.7% with RPMI-8226 leukemia; 41.1% in the assay on OVCAR-8 ovarian; 54.1% with OVCAR-5 ovarian. The growth in the assay on OVCAR-4 ovarian is 49.5%; in the assay with SK-OV-3 ovarian, 20.4%; with IGROV1 ovarian it was 24.8%; in the assay with OVCAR-3 ovarian, 39%; with HS 578T breast, 16.4%; with NCI/ADR-RES ovarian it was 40.2%.

With `O=C1/C(=C/c2ccccc2O)N=C2SCCCN12`, the growth in the assay with SK-MEL-2 melanoma is 95.6%; in the assay on EKVX NSCLC it was 81.8%; in the assay on UO-31 renal, 84%; in the assay on TK-10 renal it was 109%; in the assay with ACHN renal, 98.4%; in the assay with CAKI-1 renal it was 85.1%. Moreover, the growth with A498 renal is 85.7%; with CCRF-CEM leukemia it was 131%; in the assay with MOLT-4 leukemia it was 115%; in the assay on SR leukemia, 117%; in the assay with RPMI-8226 leukemia, 103%; with OVCAR-8 ovarian it was 98.4%. Further, the growth in the assay on OVCAR-5 ovarian is 91.7%; in the assay with OVCAR-4 ovarian it was 82.9%; in the assay with SK-OV-3 ovarian, 100%; with IGROV1 ovarian, 91.3%; in the assay with OVCAR-3 ovarian, 92.9%; with HS 578T breast, 87.7%. Further, the growth in the assay on NCI/ADR-RES ovarian was 99.6%.

As for `COc1cccc(-c2nc3sccn3c2-c2ccnc(NCCNS(=O)(=O)c3ccccc3)c2)c1`, the growth with SK-MEL-2 melanoma is 30.1%; in the assay with EKVX NSCLC it was 29.8%; with SN12C renal, 28.9%; in the assay on UO-31 renal, 5.71% (active); in the assay on TK-10 renal it was 55.5%; in the assay with CAKI-1 renal it was 9.12% (active). Moreover, the growth in the assay with A498 renal is 44.2%; in the assay on CCRF-CEM leukemia, 10.1%; in the assay on MOLT-4 leukemia, 12%; in the assay with RPMI-8226 leukemia, -27.1% (active); in the assay with OVCAR-8 ovarian, 13.9%; with OVCAR-5 ovarian, 45.3%. Besides, the growth with OVCAR-4 ovarian was 15.2%; in the assay on SK-OV-3 ovarian, 42%; in the assay on IGROV1 ovarian, 25.5%; in the assay on OVCAR-3 ovarian, 42.2%; in the assay with HS 578T breast it was 35.7%; in the assay with NCI/ADR-RES ovarian, 6.38% (active).

For `COc1ccc(/C=N/C2=C(C#N)C(c3ccc(N(C)C)cc3)c3ccc4ccccc4c3O2)cc1` (stereo unspecified), the growth is 62.6% in the assay on SK-MEL-2 melanoma; 61.3% in the assay with EKVX NSCLC; 72.3% with SN12C renal; 46.5% in the assay on UO-31 renal; 132% in the assay with TK-10 renal; 19.6% in the assay on CAKI-1 renal. The growth in the assay with CCRF-CEM leukemia was 63.1%; in the assay on MOLT-4 leukemia it was 54.4%; in the assay on SR leukemia it was 19.4%; in the assay on RPMI-8226 leukemia it was 63%; with OVCAR-8 ovarian, 85.8%; with OVCAR-5 ovarian, 88%. Further, the growth is 86.8% in the assay with OVCAR-4 ovarian; 73.7% in the assay with SK-OV-3 ovarian; 39.5% in the assay on IGROV1 ovarian; 38.2% in the assay on OVCAR-3 ovarian; 58.6% with HS 578T breast; 46.7% in the assay with NCI/ADR-RES ovarian.

For the molecule `Brc1ccc(-c2csc(Nc3ccccn3)n2)cc1`, the growth in the assay on SK-MEL-2 melanoma is 69.8%; in the assay with EKVX NSCLC, 70%; with SN12C renal, 95.7%; in the assay on UO-31 renal it was 75.8%; with TK-10 renal, 101%; in the assay on CAKI-1 renal, 84.2%. The growth with A498 renal is 91.3%; in the assay with CCRF-CEM leukemia, 74.8%; in the assay on MOLT-4 leukemia, 82.6%; with SR leukemia, 68.8%; in the assay with RPMI-8226 leukemia, 68%; in the assay on OVCAR-8 ovarian, 101%. Besides, the growth in the assay on OVCAR-5 ovarian is 92.4%; in the assay on OVCAR-4 ovarian, 50%; with SK-OV-3 ovarian it was 82.7%; with IGROV1 ovarian it was 79.4%; in the assay with OVCAR-3 ovarian it was 82.9%; with HS 578T breast, 114%. Also, in the assay on NCI/ADR-RES ovarian, the growth was 74%.

Consider `CC[C@@H]1O[C@H](O[C@@H](c2cnc[nH]2)[C@H](NC(=O)c2nc([C@H](CC(N)=O)NC[C@@H](N)C(N)=O)nc(N)c2C)C(=O)N[C@H](C)[C@H](O)[C@H](C)C(=O)N[C@@H](C(=O)NCCc2nc(-c3nc(C(=O)NCCCCN=C(N)N)cs3)cs2)[C@@H](C)O)[C@H](O[C@@H]2O[C@H](CO)[C@H](O)[C@H](OC(N)=O)[C@@H]2O)[C@H](C)[C@@H]1C`, for which the growth in the assay with SK-MEL-2 melanoma is 101%; in the assay on EKVX NSCLC, 91.8%; in the assay on SN12C renal it was 21.9%; with UO-31 renal it was 23.2%; in the assay on TK-10 renal, 71.9%; in the assay on A498 renal, 78.2%. Further, the growth is 80.5% in the assay on CCRF-CEM leukemia; 46.8% in the assay on MOLT-4 leukemia; 73% in the assay on RPMI-8226 leukemia; 47.2% with OVCAR-8 ovarian; 59.5% in the assay with OVCAR-5 ovarian; 85.6% with OVCAR-4 ovarian. The growth with SK-OV-3 ovarian is 41.8%; in the assay on IGROV1 ovarian, 45.5%; in the assay with OVCAR-3 ovarian, 60.8%; in the assay on HS 578T breast, 38.8%; in the assay on NCI/ADR-RES ovarian, 20.1%.
